Shown are actives, neighbours in structure and some others; about 12% of the full set was active somewhere.
Sfp inh: Sfp phosphopantetheinyl transferase inhibition | Q9F4F7 | Biochemical Sfp PPTase activity, qHTS | Potency, µM, for the others: largest response in the series, negative = inhibition, actives largely listed as inhibitors | 310,000 compounds, 3.5% hits | AID 1490;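 note: the enzyme is Sfp with the accession as filed and its product quenches rhodamine fluorescence; 0% = enzyme reaction without inhibitor and -100% = no enzyme wells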
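Sfp 15 nM + cpd, 15 min RT; start w/ rhodamine-CoA 5 uM, BHQ-2-YbbR 12.5 uM (final); 50 mM Hepes pH 7.6, 10 mM MgCl2, 0.01% NP-40, 0.01% BSA; read 525/598 nm at 0 and 30 min.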
L3MBTL1 block: blocks human L3MBTL1 | AlphaScreen L3MBTL1–H3K9me1 peptide binding | Potency, µM (top dose mostly 57.1 µM), for inactives: top-dose activity, negative = inhibition, most hits filed as inhibitors | 230,000 compounds, 0.66% hits | AID 485360; note: % is set by controls: 0 for no effect and ±100 for the full control effect; nearly all actives have a fitted effect of over 60% in size
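L3MBTL1 50 nM + b-AHA-H3(1-15)K9me1 75 nM, 30 min RT; compound added, 30 min RT; streptavidin donor/Ni-chelate acceptor beads 10 ug/mL each final, 30 min RT dark; AlphaScreen read.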
HP1b chromo inh: blocks HP1-beta chromodomain binding to methylated histone tails. 390,000 compounds, 0.56% hits. P83916. AID 540317. Potency, µM (doses to about 114 µM), for the others: at the top dose activity change, negative = inhibition, hits mostly inhibitors. AlphaScreen HP1-beta / biotin-H3K9me3 peptide binding; note: nearly all actives have a fitted effect of over 70% in size
Target sequence (P83916 whole entry, looked up): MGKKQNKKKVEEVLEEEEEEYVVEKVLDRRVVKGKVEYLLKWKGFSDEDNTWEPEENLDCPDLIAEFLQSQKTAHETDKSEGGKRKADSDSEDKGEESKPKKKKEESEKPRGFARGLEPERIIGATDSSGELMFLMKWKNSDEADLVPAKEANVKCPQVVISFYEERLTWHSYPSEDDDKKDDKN
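AlphaScreen: HP1-beta (50 nM) preformed 30 min with biotin-H3(1-18)K9me3 peptide (50 nM) in PBS pH 7.4, 0.01% Tween-20. Compound added for 30 min at RT, then streptavidin donor/nickel chelate acceptor beads (10 ug/mL) for 30 min.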
G9a inh: inhibitors of human histone lysine methyltransferase G9a; G9a H3K9 monomethylation, AlphaScreen, 2 h; Potency, µM (top dose mostly 102 µM), without a hit: at the top dose activity, negative = inhibition, usual class: inhibitors; 350,000 compounds, 8.8% hits; AID 504332; note: % is set by controls: 0 for no effect and ±100 for the full control effect; nearly all actives have a fitted effect of over 75% in size
Target sequence (Q96KQ7 913-1193 limits assumed): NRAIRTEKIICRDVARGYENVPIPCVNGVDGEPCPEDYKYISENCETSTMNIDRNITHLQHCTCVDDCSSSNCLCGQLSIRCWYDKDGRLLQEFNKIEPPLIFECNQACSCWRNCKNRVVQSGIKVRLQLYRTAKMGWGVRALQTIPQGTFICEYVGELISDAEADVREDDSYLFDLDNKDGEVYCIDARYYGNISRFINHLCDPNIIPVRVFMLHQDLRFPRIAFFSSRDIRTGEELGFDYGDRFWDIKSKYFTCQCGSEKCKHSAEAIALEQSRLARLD
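Step 1: enzyme (final 20 nM) with compound, 15 min RT. Step 2: substrate peptide 500 nM and SAM 20 uM, 2 h RT. Step 3: anti-H3K9me1 antibody and AlphaScreen beads, 10 min, then plate read.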
BAZ2B inh: inhibitors of human BAZ2B bromodomain. AlphaScreen BAZ2B-H3K14Ac peptide displacement. Potency, µM (series often up to 114 µM), without a hit: at the highest dose activity change, negative = inhibition, actives largely listed as inhibitors. 360,000 compounds, 4.4% hits; note: % is set by controls: 0 for no effect and ±100 for the full control effect; nearly all actives have a fitted effect of over 60% in size
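In this displacement format the biotinylated H3(5-23) peptide acetylated at Lys14 serves as ligand at 50 nM, with BAZ2B at 50 nM in PBS pH 7.4 containing 0.01% Tween-20. Donor and acceptor beads are 10 ug/mL final.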
JMJD2A Tudor inh: inhibitors of human JMJD2A Tudor domain; O75164; AlphaScreen JMJD2A-Tudor / H3K4me3 peptide binding; Potency, µM (doses to about 114 µM), for inactives: at the highest dose activity change, negative = inhibition, hits mostly inhibitors; 390,000 compounds, 4.4% hits; note: % is set by controls: 0 for no effect and ±100 for the full control effect; nearly all actives have a fitted effect of over 50% in size
Starred values were filed as active, the others as inactive; ? = inconclusive; nt = no result given; [ ] = another dose, or the depositor's remark. Calls come from the whole dose curve; as a rule, active = well fitted curve in the direction sought with a large enough effect; inconclusive = small, poorly fitted or top-dose-only effect, or another doubt; inactive = no such curve, though single readings can be large; an effect the other way counts as inactive or inconclusive. Potency is the fitted concentration of half-maximal effect.

SMILES	Sfp inh	L3MBTL1 block	HP1b chromo inh	G9a inh	BAZ2B inh	JMJD2A Tudor inh
Cc1nnc(C)n1/N=C/c1cccs1	-3%	6%	27%	-37%[0.0925 µM]	7%	-18%
CC1(C)CC(=O)c2cnc(NC(=O)CSc3nc4ccccc4o3)nc2C1	71µM*	-10%	21%	11%[59 µM]	-3%	-7%
NC(=S)Nc1cccc2cnccc12	9%	9%	25%	-7%[59 µM]	-2%	-7%
O=C(COC(=O)C12CC3CC(CC(C3)C1)C2)NCC1CCCO1 (stereo not given)	nt	nt	32%	nt	nt	-12%
Cc1nc2c(=O)[nH]c(=S)n(C)c2nc1C	4.5µM*	-1%	-71%	7.1µM*	-28%	50µM*
COc1ccc(-n2c(O)c(/C=N/n3cnnc3)c3ccccc3c2=O)cc1	5%	-11%	15%	50µM*	56µM*	45µM*
CC1CCCN(c2nc3ccccc3nc2C(C#N)S(=O)(=O)c2ccccc2)C1 (stereo not given)	-6%	-6%	36%	?	?	-17%
CCN(CC)c1ccc(NC(=O)CN2CCN(c3ccc(F)cc3)CC2)cc1	12%	-27%	-17%	8.9µM*	?	?
O=C(CN1CC(=O)Oc2ccccc21)OCC(=O)c1ccc(Br)cc1	nt	nt	70%	nt	nt	20µM*
COc1cc([N+](=O)[O-])cc2sc(NC(C)=O)nc12	40µM*	nt	13%	-21%[12.7 µM]	-14%	-4%
CCOC(=O)c1ccc(NC(=O)CSc2nc(-c3ccc(F)cc3)cc(C(F)(F)F)c2C#N)cc1	nt	nt	50%	-24%[59 µM]	-3%	-4%
CC(C)C[C@H](NC(=O)CNC(=O)[C@H](CCC(N)=O)NC(=O)[C@H](CC(C)C)NC(=O)[C@H](CC(C)C)NC(=O)[C@H](CCCNC(=N)N)NC(=O)[C@H](CCC(N)=O)NC(=O)[C@H](CC(C)C)NC(=O)[C@H](CCCNC(=N)N)NC(=O)[C@H](C)NC(=O)CNC(=O)[C@H](CCC(=O)O)NC(=O)[C@H](CCCNC(=N)N)NC(=O)[C@H](CC(C)C)NC(=O)[C@H](CCCNC(=N)N)NC(=O)[C@H](CO)NC(=O)[C@H](CC(C)C)NC(=O)[C@H](CCC(=O)O)NC(=O)[C@H](CO)NC(=O)[C@@H](NC(=O)[C@H](Cc1ccccc1)NC(=O)[C@@H](NC(=O)CNC(=O)[C@H](CC(=O)O)NC(=O)[C@H](CO)NC(=O)[C@@H](N)Cc1cnc[nH]1)[C@@H](C)O)[C@@H](C)O)C(=O)N[C@H](C(N)=O)C(C)C	1%	nt	nt	nt	nt	nt
O=C(CCN1C(=O)S/C(=C\C=C\c2ccccc2)C1=O)Nc1ccc(O)cc1	-23%	nt	16%	19%	-22%	-9%
Fc1ccc(CN2CCCCCCC2)c(F)c1	-16%	-1%	?	?	50µM*	3.2µM*
O=C(O)Cc1nnc(-c2cc3ccccc3[nH]2)s1	nt	nt	nt	nt	nt	-34%
O=C(Nc1ccc(Cl)cc1)C1C2C=CC3(O2)C1C(=O)N(CCN1CCCCC1)C3C(=O)NC1CCCCC1 (stereo not given)	21%	nt	-4%	-21%	0%	-14%
CCOc1ccc(CN(C)CC(=O)NCc2ccc(F)cc2)cc1	4%	nt	27%	0%[2.33 µM]	11%	-9%
COc1ccc(-c2nnc(SCC(=O)NCCc3ccccc3)nc2-c2ccc(OC)cc2)cc1	nt	nt	54%	4%[59 µM]	-12%	-8%
CNC(=O)C1CC(=O)N(c2ccc(OCC(=O)NCc3ccccc3)cc2)C1 (stereo not given)	10%	nt	27%	39%	7%	-3%
c1ccc2[nH]c(CN3CCOCC3)nc2c1	10%	nt	13%	14%[59 µM]	-28%	-13%
CC1(CC(=O)Nc2ccccc2)NC(=S)N(c2ccccc2)N1 (stereo not given)	?	-1%	-7%	?	?	5.6µM*
O=c1[nH]c(Nc2ccccc2Cl)cc2ccccc12	nt	nt	27%	nt	nt	-7%
Cc1ccc(-c2n[nH]c(=S)n2/N=C/c2c(C)nn(-c3ccccc3)c2C)cc1	-25%	7%	10%	10µM*	-25%	79µM*
CC/C=C\C/C=C\C/C=C\C/C=C\C/C=C\C/C=C\CCC(=O)NCC(=O)O	-11%	nt	nt	nt	nt	nt
O=C(O)c1ccc(Cn2cc(/C=C\[N+](=O)[O-])c3ccccc32)o1	-26%	-19%	6%	40µM*	?	-24%
SMILES	Sfp inh	L3MBTL1 block	HP1b chromo inh	G9a inh	BAZ2B inh	JMJD2A Tudor inh
CC(=O)Nc1ccc(S(=O)(=O)Oc2cccc(/C=N/N=C3/NC(=O)C(CC(=O)O)S3)c2)cc1 (stereo not given)	3%	-20%	29%	?	56µM*	-23%
CCOCCCNC(=S)N1CCN(Cc2ccco2)CC1	?	-2%	40µM*	10µM*	35µM*	-100%
COc1ccc(/C=C/C(=O)NC(=S)Nc2cc([N+](=O)[O-])ccc2O)cc1OC	-6%	-19%	?	28µM*	?	89µM*
COC(=O)N1CCC2(CCN(Cc3cc(C(F)(F)F)cc(C(F)(F)F)c3)CC2)CC1	9%	nt	nt	-2%[12.7 µM]	nt	nt
Cc1cccc(C(C)C)c1NC(=O)C(C)OC(=O)Cn1cnc2c1c(=O)n(C)c(=O)n2C (stereo not given)	nt	0%	10%	6%[0.501 µM]	-1%	-9%
COc1cccc(/C=C/c2nc3ccccc3c(=O)n2-c2ccc(C)c(C)c2)c1OC	nt	nt	37%	-9%[59 µM]	0%	-18%
NC(=O)CSc1nc2ccc([N+](=O)[O-])cc2[nH]1	15%	nt	20%	25%[59 µM]	-10%	-17%
CCOc1ccc(C(=O)NCC(=O)OCc2nnc(-c3ccccc3)o2)cc1OCC	nt	5%	36%	15%[59 µM]	11%	2%
COc1ccccc1NC(=O)Nc1ccc(N2CCOCC2)cc1	-1%	nt	-1%	32µM*	-24%	?
Cc1cccc(C)c1NC(=O)c1sccc1SCC#N	5%	9%	20%	11µM*	-3%	-13%
COC(=O)[C@@H](NC(=O)c1ccc2c(c1)S(=O)(=O)c1ccccc1C2=O)C(C)C	-5%	nt	-17%	7%	-2%	-27%
Cc1ccc(OC(=O)c2cccc([N+](=O)[O-])c2)c(-n2nc3ccccc3n2)c1	-28%	13%	17%	21%[59 µM]	-6%	-19%
COc1ccc(-c2cn3nc(SCC(=O)Nc4cccc(C)c4C)ccc3n2)cc1	nt	nt	30%[57 µM]	-1%[59 µM]	4%	-7%
O=C(NC1CCCC1)C(c1ccccc1)N(Cc1ccccc1)C(=O)c1csnn1 (stereo not given)	7%	nt	15%	20%	4%	-10%
O=C(CN(C(=O)c1csnn1)c1ccccc1F)NCc1ccc2c(c1)OCO2	-4%	nt	20%	7%	5%	4%
CCc1ccc(/C=C2\SC(=S)N(CCCC(=O)Nc3ccccn3)C2=O)cc1	1%	-18%	?	2%[0.501 µM]	10µM*	?
O=c1[nH]c(=O)c2[nH]c(=S)n(-c3ccccc3)c2[nH]1	nt	nt	-7%	nt	nt	40µM*
O=C(O)c1cccc(-n2nc(-c3ccc(Cl)c([N+](=O)[O-])c3)c3ccccc3c2=O)c1	13%	nt	15%	?	-33%	-19%
Cc1c(C(=O)Nc2cccc(Cl)c2)c2ccccn2c1CCc1ccncc1	-4%	6%	34%	-15%[59 µM]	-8%	1%
CCCCN(C)C(=O)Cc1c(OC)ccc2cc(Br)ccc12	1%	3%	?	32µM*	-3%	25µM*
COc1ccccc1N1CCN(Cc2cc3c(cc2O)OCO3)CC1	0%	nt	-16%	10µM*	?	?
